The text below walks through data of PubChem BioAssay (Tox21).

Each structure is given as a SMILES string. Inconclusive results are not listed. Unmarked numbers belong to inactive results. Calls of active or inactive are those of the source. Unless noted, the call rests on the fitted dose curve; in most records, active means well fitted curve in the direction sought with a large enough effect in the repeat runs; inconclusive means weak or mixed curves; inactive means no such curve, though single readings can be large; an effect the other way counts as inactive or inconclusive.

Assay [1] in a line: qHTS assay to identify small molecule antagonists of the peroxisome proliferator-activated receptor delta (PPARd) signaling pathway - cell viability counter screen (AID 743213). Further: nearly all actives have a fitted effect of over 50% in size. Further: potency means the concentration at half of the fitted maximal effect. In short, it runs like this:
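HEK293H cells with the PPARd UAS-bla reporter, co-treated 17 h at 37 C with compounds and L165041 (300 nM final), were lysed with CellTiter-Glo. Luminescence indicated viable cell content.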
On the technique in general: In qHTS, concentration-response curves come from the screen itself.

Assay [2] deals with Bile acid receptor (Homo sapiens) (UniProt Q96RI1). Description: qHTS assay to identify small molecule agonists of the farnesoid-X-receptor (FXR) signaling pathway (AID 743220; active means well fitted activation curve with a large enough effect in the signal ratio in the repeat runs, not every such curve was filed as active; the % refers to the signal ratio; further: on the % scale 0 is the no-effect control and ±100 the full control effect). In outline:
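FXR-UAS-bla HEK 293T cells carrying a UAS-driven beta-lactamase reporter were plated for 5 h at 37C/5% CO2, then exposed to DMSO-dissolved Tox21 10K compounds for 16 h at 37C. A LiveBLAzer B/G FRET substrate was loaded for 2 h at room temperature before fluorescence reading.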

Assay [3] can be described thus: qHTS assay to identify small molecule antagonists of the farnesoid-X-receptor (FXR) signaling pathway - cell viability counter screen (AID 743221; active means well fitted cell-killing curve with a large enough effect in the repeat runs, not every such curve was filed as active; further: nearly all actives have a fitted effect of over 50% in size; further: potency means the concentration at half of the fitted maximal effect). In short, it runs like this:
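FXR-UAS-bla HEK 293T cells were treated with test compounds plus chenodeoxycholic acid (50 uM final) for 16 h at 37 C. Cell viability in the same wells was then read as CellTiter-Glo luminescence after 30 min at room temperature.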

Assay [4] concerns the target Vitamin D3 receptor (Homo sapiens) (UniProt P11473). Description: qHTS assay to identify small molecule antagonists of the vitamin D receptor (VDR) signaling pathway (AID 743223; active means well fitted inhibition curve with a large enough effect in the signal ratio in the repeat runs, not every such curve was filed as active; the % refers to the signal ratio; further: on the % scale 0 is the no-effect control and ±100 the full control effect). In short, it runs like this: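 VDR-bla cells were plated, incubated 4 h at 37C, then given compound and 1alpha,25-dihydroxyvitamin D3 (3 nM final). After 16 h at 37C, LiveBLAzer B/G FRET substrate was added for 2 h at room temperature and fluorescence read.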

Assay [5] in a line: qHTS assay to identify small molecule antagonists of the vitamin D receptor (VDR) signaling pathway - cell viability counter screen (AID 743225). Further: on the % scale 0 is the no-effect control and ±100 the full control effect; nearly all actives have a fitted effect of over 50% in size. In outline: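 VDR-bla HEK 293T cells, 4 h pre-incubation at 37C, then compound plus 1-alpha,25-dihydroxyvitamin D3 (3 nM final) for 16 h. After the beta-lactamase FRET read, CellTiter-Glo was added to the same wells; luminescence after 30 min at room temperature.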

Assay [6] is described as follows: qHTS assay to identify small molecule agonists of the NFkB signaling pathway (AID 1159509; active means well fitted curve in the direction sought with a large enough effect in the signal ratio in the repeat runs, not every such curve was filed as active; the % refers to the signal ratio; further: series mostly up to about 61 µM; on the % scale 0 is the no-effect control and ±100 the full control effect). In outline: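 Pathway activation was measured in ME-180 cells stably expressing beta-lactamase under NF-kB response element control. Substrate cleavage was read as the 460/530 nm emission shift after 5 hr compound incubation.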
Assay [7] can be described thus: qHTS assay to identify small molecule agonists of the NFkB signaling pathway - cell viability counter screen (AID 1159515; calls by dose curve; further: series mostly up to about 61 µM; on the % scale 0 is the no-effect control and ±100 the full control effect; nearly all actives have a fitted effect of over 55% in size). In short, it runs like this:
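Plate 2,000 NFkB-bla ME-180 cells/well; incubate overnight. Add compounds, 5 hr at 37 C. Add FRET substrate, 1.5 hr RT. Add CellTiter-Glo, 30 min RT; read luminescence.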

Assay [8] can be described thus: qHTS assay to identify small molecule agonists of the endoplasmic reticulum stress response signaling pathway (AID 1159516; active means well fitted activation curve with a large enough effect in the signal ratio in the repeat runs, not every such curve was filed as active; the % refers to the signal ratio; further: on the % scale 0 is the no-effect control and ±100 the full control effect). In outline: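 Beta-lactamase expression from the ER stress response element in HeLa reporter cells is quantified with the LiveBLAzer B/G FRET substrate, read at 405 nm excitation after 2 hr at room temperature, following 5 hr compound treatment at 37 C.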

The nature of assay [9]: qHTS assay to identify small molecule agonists of the endoplasmic reticulum stress response signaling pathway - cell viability counter screen (AID 1159517; calls by dose curve; further: series mostly up to about 61 µM; on the % scale 0 is the no-effect control and ±100 the full control effect; nearly all actives have a fitted effect of over 50% in size). In short, it runs like this:
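Cpd-treated ESRE-bla HeLa (5 hr, 37 C) → LiveBLAzer 2 hr RT → CellTiter-Glo 30 min RT → luminescence.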

Assay [10] in a line: qHTS assay to identify small molecule antagonists of the retinoid-related orphan receptor gamma (ROR-gamma) signaling pathway - cell viability counter screen (AID 1159520). In outline: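 Tet-on ROR gamma CHO cells (1,000/well) were plated 4 hr, given compounds in DMSO for 2 hr at 37 C, then induced with 1 uM final doxycycline for 16 hr. Viability was read as ATP by CellTiter-Glo luminescence after 30 min.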

The target of assay [11] is Nuclear receptor ROR-gamma (Homo sapiens) (UniProt P51449). In words: qHTS assay to identify small molecule antagonists of the retinoid-related orphan receptor gamma (ROR-gamma) signaling pathway (AID 1159521). In short, it runs like this: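 Tet-on RORγ CHO cells carrying a ROR response element–luciferase reporter were pretreated with compounds for 2 h, then induced with 1 uM (final) doxycycline hyclate for 16 h at 37 C. Antagonism was read as decreased ONE-Glo luminescence.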

Assay [12] in a line: qHTS assay to identify small molecule agonists of the AP-1 signaling pathway - cell viability counter screen (AID 1159525; calls by dose curve; further: nearly all actives have a fitted effect of over 55% in size). In short, it runs like this:
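Each titration point was normalised to DMSO and tetra n-octyl ammonium bromide controls. The read was Cell Titer Glo luminescence after 30 min at RT, following 5 h compound exposure of ME-180 AP-1-bla cells at 37 °C.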

The nature of assay [13]: qHTS assay to identify small molecule agonists of the AP-1 signaling pathway (AID 1159526; calls by dose curve; further: on the % scale 0 is the no-effect control and ±100 the full control effect).
For assay [14], the target named is Peroxisome proliferator-activated receptor delta (Homo sapiens) (UniProt Q03181). In words: qHTS assay to identify small molecule antagonists of the peroxisome proliferator-activated receptor delta (PPARd) signaling pathway (AID 743215; active means well fitted inhibition curve with a large enough effect in the signal ratio in the repeat runs, not every such curve was filed as active; the % refers to the signal ratio). In short, it runs like this:
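Fluorescence from cleaved LiveBLAzer B/G FRET substrate (2 h, room temperature) reports PPARd-driven beta-lactamase in HEK293H UAS-bla cells. Cells had been treated 17 h at 37 C with compound plus 300 nM final L165041.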

Assay [15] is described as follows: qHTS assay to identify small molecule agonists of the farnesoid-X-receptor (FXR) signaling pathway - cell viability counter screen (AID 743218). Further: on the % scale 0 is the no-effect control and ±100 the full control effect; nearly all actives have a fitted effect of over 45% in size. In outline:
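Readout: CellTiter-Glo luminescence, 30 min RT, multiplexed after the FXR-bla FRET reading. HEK 293T FXR-UAS-bla cells received compound 5 h post-plating and were incubated 16 h at 37 C.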

The target of assay [16] is Vitamin D3 receptor (Homo sapiens) (UniProt P11473). Description: qHTS assay to identify small molecule agonists of the vitamin D receptor (VDR) signaling pathway (AID 743222; calls by dose curve; further: on the % scale 0 is the no-effect control and ±100 the full control effect). In short, it runs like this: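 Following 4 h attachment at 37C, VDR-bla cells (2,000 per well) received DMSO-dissolved compounds or controls. After 16 h incubation, LiveBLAzer B/G FRET substrate was added and fluorescence read 2 h later at room temperature.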

Assay [17] can be described thus: qHTS assay to identify small molecule agonists of the vitamin D receptor (VDR) signaling pathway - cell viability counter screen (AID 743224). In outline:
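In parallel with the bla FRET readout, cytotoxicity toward VDR-bla cells after 16 h compound exposure was assessed by CellTiter-Glo, with luminescence recorded after a 30 min room-temperature incubation.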

Assay [18] can be described thus: qHTS assay to identify small molecule agonists of the peroxisome proliferator-activated receptor delta (PPARd) signaling pathway - cell viability counter screen (AID 743211). Further: on the % scale 0 is the no-effect control and ±100 the full control effect; nearly all actives have a fitted effect of over 55% in size. In short, it runs like this: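 PPARd-bla HEK293H cells (UAS-beta-lactamase reporter) were treated with compounds for 17 h at 37 C. Viability was then read in the same wells by CellTiter-Glo luminescence after 30 min at room temperature.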

The target in assay [19] is Peroxisome proliferator-activated receptor delta (Homo sapiens) (UniProt Q03181). Description: qHTS assay to identify small molecule agonists of the peroxisome proliferator-activated receptor delta (PPARd) signaling pathway (AID 743212; calls by dose curve; further: on the % scale 0 is the no-effect control and ±100 the full control effect). In outline: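 Cells expressing a UAS-driven beta-lactamase reporter (PPARd-bla HEK293H) were given test compounds after a 5 h settle and kept at 37 C. Reporter activity was then measured as FRET fluorescence using LiveBLAzer B/G substrate.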

The target of assay [20] is Bile acid receptor (Homo sapiens) (UniProt Q96RI1). In words: qHTS assay to identify small molecule antagonists of the farnesoid-X-receptor (FXR) signaling pathway (AID 743217; active means well fitted inhibition curve with a large enough effect in the signal ratio in the repeat runs, not every such curve was filed as active; the % refers to the signal ratio; further: on the % scale 0 is the no-effect control and ±100 the full control effect). In outline: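 FRET fluorescence after 2 h room-temperature LiveBLAzer loading gives the readout. Prior step: FXR-bla HEK 293T cells, seeded and incubated 5 h, received test compounds plus 50 uM final CDCA for 16 h at 37 °C.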
Chain of Bile acid receptor (Homo sapiens) (Q96RI1 whole entry, looked up): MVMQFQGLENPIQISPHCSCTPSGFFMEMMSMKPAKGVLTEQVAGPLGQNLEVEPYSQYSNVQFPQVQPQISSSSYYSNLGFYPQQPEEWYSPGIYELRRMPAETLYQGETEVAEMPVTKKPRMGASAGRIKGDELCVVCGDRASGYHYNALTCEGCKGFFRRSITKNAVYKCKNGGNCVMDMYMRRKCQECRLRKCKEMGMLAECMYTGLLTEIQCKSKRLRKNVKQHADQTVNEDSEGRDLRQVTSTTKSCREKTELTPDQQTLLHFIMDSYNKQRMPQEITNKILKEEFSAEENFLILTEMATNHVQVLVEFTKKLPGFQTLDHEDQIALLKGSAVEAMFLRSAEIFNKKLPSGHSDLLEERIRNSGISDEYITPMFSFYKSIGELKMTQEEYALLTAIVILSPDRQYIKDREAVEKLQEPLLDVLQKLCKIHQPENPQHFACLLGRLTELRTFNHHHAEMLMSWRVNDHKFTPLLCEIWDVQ

Chain of Peroxisome proliferator-activated receptor delta (Homo sapiens) (Q03181 whole entry, looked up): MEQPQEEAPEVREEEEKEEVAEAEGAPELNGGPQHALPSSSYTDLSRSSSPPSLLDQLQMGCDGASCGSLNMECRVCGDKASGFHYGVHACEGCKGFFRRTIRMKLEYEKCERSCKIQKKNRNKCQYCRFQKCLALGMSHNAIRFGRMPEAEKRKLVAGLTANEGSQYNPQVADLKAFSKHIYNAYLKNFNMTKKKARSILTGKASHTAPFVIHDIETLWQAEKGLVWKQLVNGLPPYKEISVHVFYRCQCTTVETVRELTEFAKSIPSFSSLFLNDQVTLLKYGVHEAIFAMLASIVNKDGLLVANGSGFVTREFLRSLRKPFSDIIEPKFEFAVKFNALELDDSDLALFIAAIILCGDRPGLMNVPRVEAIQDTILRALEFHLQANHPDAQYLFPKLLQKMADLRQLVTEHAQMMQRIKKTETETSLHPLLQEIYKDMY
Chain of Vitamin D3 receptor (Homo sapiens) (P11473 whole entry, looked up): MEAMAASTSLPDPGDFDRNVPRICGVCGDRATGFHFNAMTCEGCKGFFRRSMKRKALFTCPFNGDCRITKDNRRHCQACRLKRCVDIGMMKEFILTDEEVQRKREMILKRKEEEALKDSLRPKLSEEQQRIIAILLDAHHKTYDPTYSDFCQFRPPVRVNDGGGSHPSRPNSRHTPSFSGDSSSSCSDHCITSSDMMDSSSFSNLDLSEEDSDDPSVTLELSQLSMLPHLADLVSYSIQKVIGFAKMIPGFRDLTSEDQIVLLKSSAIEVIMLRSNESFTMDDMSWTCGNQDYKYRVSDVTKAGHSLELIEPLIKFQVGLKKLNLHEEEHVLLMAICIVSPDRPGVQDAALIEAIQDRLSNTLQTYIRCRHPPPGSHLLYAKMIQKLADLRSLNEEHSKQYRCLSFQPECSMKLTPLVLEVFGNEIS

Regarding `CN(C)C(=O)C(CCN1CCC(O)(c2ccc(Cl)cc2)CC1)(c1ccccc1)c1ccccc1`, the Potency in [1] was 11.9 µM (active); in assay [3], 29.8 µM (active). The call in [2], in assay [4], in assay [5], in assay [6], in assay [7] and in assay [8] was inactive. Further, the result in assay [9] and in [12] was inactive. The Potency result in assay [10], in assay [11] and in assay [13] was “inactive” in each case.
With `COC(=O)C1=C(C)NC(C)=C(C(=O)OCC(C)=O)C1c1ccccc1[N+](=O)[O-]` (stereo unspecified), the Potency result in [1], in [3], in assay [10], in assay [11] and in assay [13] was “inactive” in each case. Also, the result in assay [14], in [15], in assay [2], in [16], in assay [4] and in assay [17] was inactive. Further, the compound was classed as inactive in [5], in [6], in assay [7], in assay [8], in [9] and in assay [12].
Turning to `CN(C)C(=O)Nc1ccccc1`, the Potency result in assay [18], in assay [1], in assay [10], in [11] and in assay [13] was “inactive” each time. Further, the result in assay [14], in assay [15], in assay [16], in assay [4], in assay [17] and in assay [5] was inactive. In addition, the outcome in assay [6], in [7], in assay [8] and in [9] was inactive.
As for `COc1ccc2cc(C=O)ccc2c1`, the Potency result in assay [18], in [1], in assay [10], in assay [11] and in assay [13] was “inactive” throughout. The compound was classed as inactive in assay [19], in assay [14], in assay [15], in [16], in assay [4] and in assay [17]. In addition, the compound was classed as inactive in assay [5], in assay [6], in assay [7], in assay [8] and in [9].
Take `CC(C)CCCCCCN`: the Potency entry in assay [18], in [1], in assay [10], in [11] and in assay [13] was “inactive” each time. For the same compound, the compound was classed as inactive in [14], in assay [15], in assay [17], in [5], in assay [6] and in [7]. In addition, the compound was classed as inactive in assay [8] and in assay [9].
Take `COCc1ccc(COC)cc1`: the Potency entry in assay [1], in assay [3], in assay [10], in [11] and in assay [13] was “inactive” each time. For the same compound, the call in assay [14], in assay [20], in [2], in [4], in [17] and in assay [5] was inactive. Further, the compound was classed as inactive in [6], in [7], in assay [8], in [9] and in assay [12].
Turning to `FC(F)(F)C(F)(F)C(F)(F)C(F)(F)C(F)(F)C(F)(F)C(F)(F)C(F)(F)C(F)(F)C(F)(F)F`, the viability change, negative = cytotoxic in [1] is -11.7% [at 6.26 µM]; in [15], 1.72% [at 5.95 µM]; in assay [12] it was -11.9% [at 6.97 µM]. The activity change, negative = cytotoxicity is 9.95% [at 5.95 µM] in [3], 9.06% [at 5.95 µM] in assay [17] and -26.7% [at 6.95 µM] in assay [9]. Also, the activation in assay [16] was 0.833% [at 6.01 µM]; in assay [6], -0.0985% [at 6.95 µM]; in assay [8], -9% [at 6.95 µM]; in assay [13], 7.26% [at 6.97 µM]. In addition, the activity change, negative = inhibition is -8.47% [at 6.95 µM] in [4] and 29.3% [at 8.39 µM] in [11]. Also, in assay [7], the activity, negative = cytotoxic was 0.724% [at 6.95 µM]. Moreover, in assay [10], the activity, negative = cytotoxicity is 0.201% [at 8.39 µM].
Turning to `Cn1cnc2c(=O)[nH]c(N)nc21`, the compound was classed as inactive in [19], in assay [14], in assay [15], in assay [16], in assay [4] and in [17]. Moreover, the result in assay [5], in assay [6], in assay [7], in [8], in assay [9] and in assay [12] was inactive. The Potency entry in assay [1], in [3], in assay [10], in assay [11] and in assay [13] was “inactive” each time.
For `CC(=O)CCc1ccc(O)cc1`, the compound was called inactive in assay [19], in [14], in assay [15], in [16], in assay [17] and in assay [5]. The compound was called inactive in assay [6], in assay [7], in assay [8], in [9] and in assay [12]. The Potency result in [1], in assay [10], in assay [11] and in assay [13] was “inactive” throughout.
